Results published in the supplement of paper PMC10849652.
Of roughly 7,900 targets only a part is listed; those with a hit were picked by preference. About 0.6% of all pairs of compound and target were hits.

Tests used:
Experiment in all cases: log2 fold change, soluble protein after heating vs DMSO (PISA); higher = thermal stabilisation; K562 cells, 10 uM, 30 min; active = over 0.2 and 3.5 SD of the protein, either way, in both replicates (recomputed)
[1] = compound: CS(=O)(=O)c1ccc(-c2cnc(N)c(C(=O)Nc3ccccc3)n2)cc1
In short: (§1)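 For each measurement, 10 μM compound was applied for 30 min to K562 cells at 2×10^6 cells/mL. Aliquots were heated for 3 min across 48°C-58°C, pooled, and extracted in PBS with 0.5% NP-40 at 4°C; the supernatant after 21,000xg for 90 min was soluble protein. This was quantified by TMTpro 16plex LC-MS/MS with channel sums equalised, and thermal stability was reported relative to control samples from duplicates, on a log2 fold-change scale.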

crizotinib = compound: C[C@@H](Oc1cc(-c2cnn(C3CCNCC3)c2)cnc1N)c1c(Cl)ccc(F)c1Cl [crizotinib]
In short: as §1

[2] = compound: C[C@@H]1COCCN1C2=NC(=NC(=C2)C3(CC3)S(=O)(=O)C)C4=C5C=CNC5=CC=C4
In short: as §1

tozasertib = compound: Cc1cc(Nc2cc(N3CCN(C)CC3)nc(Sc3ccc(NC(=O)C4CC4)cc3)n2)n[nH]1 [tozasertib]
In short: as §1

doramapimod = compound: Cc1ccc(-n2nc(C(C)(C)C)cc2NC(=O)Nc2ccc(OCCN3CCOCC3)c3ccccc23)cc1 [doramapimod]
In short: as §1

nilotinib = compound: Cc1cn(-c2cc(NC(=O)c3ccc(C)c(Nc4nccc(-c5cccnc5)n4)c3)cc(C(F)(F)F)c2)cn1 [nilotinib]
In short: as §1

[3] = compound: Cc1nc(Nc2n[nH]c3c2CN(C(=O)N[C@H](CN(C)C)c2ccccc2)C3(C)C)c2sccc2n1
In short: as §1

[4] = compound: Cc1ncc(-c2ccnc(Nc3ccc(S(C)(=O)=O)cc3)n2)n1C(C)C
In short: as §1

tipifarnib = compound: Cn1cncc1[C@@](N)(c1ccc(Cl)cc1)c1ccc2c(c1)c(-c1cccc(Cl)c1)cc(=O)n2C [tipifarnib]
In short: as §1

mubritinib = compound: FC(F)(F)c1ccc(/C=C/c2nc(COc3ccc(CCCCn4ccnn4)cc3)co2)cc1 [mubritinib]
In short: as §1

gandotinib = compound: Cc1cc(Nc2cc(CN3CCOCC3)c3nc(C)c(Cc4ccc(Cl)cc4F)n3n2)n[nH]1 [gandotinib]
In short: as §1

bafetinib = compound: Cc1ccc(NC(=O)c2ccc(CN3CC[C@H](N(C)C)C3)c(C(F)(F)F)c2)cc1Nc1nccc(-c2cncnc2)n1 [bafetinib]
In short: as §1

[5] = compound: Cc1cccc(CC(=O)N2CCc3c2ccc(-c2cn(C)c4ncnc(N)c24)c3F)n1
In short: as §1

[6] = compound: C[C@H](C1=CC=C(C=C1)C(=O)NC2=C3C=CNC3=NC=C2)N
In short: as §1

duvelisib = compound: C[C@H](Nc1ncnc2nc[nH]c12)c1cc2cccc(Cl)c2c(=O)n1-c1ccccc1 [duvelisib]
In short: as §1

[7] = compound: Cc1cc(SCc2sc(-c3ccc(C(F)(F)F)cc3)nc2C)ccc1OCC(=O)O
In short: as §1

ispinesib = compound: Cc1ccc(C(=O)N(CCCN)[C@@H](c2nc3cc(Cl)ccc3c(=O)n2Cc2ccccc2)C(C)C)cc1 [ispinesib]
In short: as §1

dasatinib = compound: Cc1nc(Nc2ncc(C(=O)Nc3c(C)cccc3Cl)s2)cc(N2CCN(CCO)CC2)n1 [dasatinib]
In short: as §1

[8] = compound: Cn1cc(-c2ccc3c(c2)CCN3C(=O)Cc2cccc(C(F)(F)F)c2)c2c(N)ncnc21
In short: as §1

[9] = compound: Cn1cc(-c2ccc3nnc(C(F)(F)c4ccc5ncccc5c4)n3n2)cn1
In short: as §1

Measured: log2 fold change

MAP3K20 isoform 2 (UniProt Q9NYL2)
inactive: [1] 0.038 | crizotinib -0.182 | [2] 0.082 | tozasertib -0.191 | doramapimod 0.096 | nilotinib 0.098 | [3] 0.014 | [4] -0.07 | tipifarnib 0.138 | mubritinib -0.134

MCM10 (UniProt Q7L590)
inactive: [1] -0.171 | crizotinib -0.015 | [2] -0.102 | gandotinib 0.092 | tozasertib 0.144 | doramapimod -0.01 | bafetinib 0.182 | [5] -0.044 | nilotinib 0.046 | [3] -0.001 | [4] -0.008 | tipifarnib -0.155 | mubritinib 0.09

LRFN1 (UniProt Q9P244)
inactive: [1] 0.108 | crizotinib -0.006 | [2] -0.15 | [6] -0.198 | duvelisib 0.038 | tozasertib -0.042 | [7] 0.009 | doramapimod -0.09 | ispinesib 0.102 | bafetinib -0.017 | dasatinib -0.129 | [8] 0.178 | [9] 0.011 | tipifarnib -0.026

KCNK5 (UniProt O95279)
UniProt O95279, sequence (O95279 whole entry, looked up): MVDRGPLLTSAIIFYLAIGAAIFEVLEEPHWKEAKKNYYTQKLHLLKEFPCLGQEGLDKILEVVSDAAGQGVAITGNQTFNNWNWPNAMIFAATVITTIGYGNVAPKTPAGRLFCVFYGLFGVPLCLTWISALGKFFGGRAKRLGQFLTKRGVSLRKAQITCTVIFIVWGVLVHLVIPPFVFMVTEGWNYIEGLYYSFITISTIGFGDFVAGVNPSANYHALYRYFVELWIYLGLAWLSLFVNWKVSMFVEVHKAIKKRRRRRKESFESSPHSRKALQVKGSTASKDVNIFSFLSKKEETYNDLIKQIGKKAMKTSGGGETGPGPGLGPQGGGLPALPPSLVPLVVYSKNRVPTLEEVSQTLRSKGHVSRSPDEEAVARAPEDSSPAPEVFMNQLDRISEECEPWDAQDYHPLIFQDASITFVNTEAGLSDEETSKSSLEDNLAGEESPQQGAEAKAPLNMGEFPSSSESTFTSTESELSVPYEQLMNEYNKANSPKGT
inactive: [1] 0.087 | crizotinib -0.164 | [2] 0.339 | [6] -0.013 | duvelisib 0.213 | gandotinib -0.03 | [7] 0.242 | doramapimod -0.165 | bafetinib -0.31 | [5] 0.025 | dasatinib -0.472 | [8] 0.139 | tipifarnib -0.183 | mubritinib 0.076

IL10RB (UniProt Q08334)
UniProt Q08334, sequence (Q08334 whole entry, looked up): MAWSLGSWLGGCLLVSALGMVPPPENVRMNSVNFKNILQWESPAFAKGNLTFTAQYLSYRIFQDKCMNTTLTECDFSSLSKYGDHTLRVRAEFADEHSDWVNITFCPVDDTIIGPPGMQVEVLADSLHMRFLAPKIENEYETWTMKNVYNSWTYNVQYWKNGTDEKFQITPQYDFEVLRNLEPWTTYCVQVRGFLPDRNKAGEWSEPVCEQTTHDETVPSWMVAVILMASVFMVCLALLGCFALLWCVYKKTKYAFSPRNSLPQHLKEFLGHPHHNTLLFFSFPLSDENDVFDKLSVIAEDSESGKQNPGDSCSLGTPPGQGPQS
inactive: [1] 0.004 | crizotinib 0.009 | [2] -0.031 | duvelisib 0.018 | gandotinib -0.238 | tozasertib -0.122 | [7] 0.089 | doramapimod -0.007 | bafetinib -0.079 | [5] -0.031 | nilotinib 0.026 | [3] 0.151 | dasatinib 0.068 | [4] 0.105 | tipifarnib 0.126

KMT5A (UniProt Q9NQR1)
UniProt Q9NQR1, sequence (Q9NQR1 whole entry, looked up): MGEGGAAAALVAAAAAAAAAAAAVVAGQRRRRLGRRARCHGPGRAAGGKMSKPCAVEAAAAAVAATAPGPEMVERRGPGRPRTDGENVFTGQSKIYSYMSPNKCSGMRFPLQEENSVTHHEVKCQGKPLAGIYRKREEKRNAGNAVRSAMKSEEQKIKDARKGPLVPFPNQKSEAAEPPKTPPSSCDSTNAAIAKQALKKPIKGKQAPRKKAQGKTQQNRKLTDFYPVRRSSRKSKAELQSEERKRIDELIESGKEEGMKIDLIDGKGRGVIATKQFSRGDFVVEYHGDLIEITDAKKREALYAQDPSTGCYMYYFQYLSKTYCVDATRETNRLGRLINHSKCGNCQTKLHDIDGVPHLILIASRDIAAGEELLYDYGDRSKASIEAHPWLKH
inactive: [1] 0.018 | gandotinib 0.038 | [5] -0.218

MAP4 isoform 5 (UniProt P27816)
UniProt P27816, sequence (P27816 whole entry, looked up): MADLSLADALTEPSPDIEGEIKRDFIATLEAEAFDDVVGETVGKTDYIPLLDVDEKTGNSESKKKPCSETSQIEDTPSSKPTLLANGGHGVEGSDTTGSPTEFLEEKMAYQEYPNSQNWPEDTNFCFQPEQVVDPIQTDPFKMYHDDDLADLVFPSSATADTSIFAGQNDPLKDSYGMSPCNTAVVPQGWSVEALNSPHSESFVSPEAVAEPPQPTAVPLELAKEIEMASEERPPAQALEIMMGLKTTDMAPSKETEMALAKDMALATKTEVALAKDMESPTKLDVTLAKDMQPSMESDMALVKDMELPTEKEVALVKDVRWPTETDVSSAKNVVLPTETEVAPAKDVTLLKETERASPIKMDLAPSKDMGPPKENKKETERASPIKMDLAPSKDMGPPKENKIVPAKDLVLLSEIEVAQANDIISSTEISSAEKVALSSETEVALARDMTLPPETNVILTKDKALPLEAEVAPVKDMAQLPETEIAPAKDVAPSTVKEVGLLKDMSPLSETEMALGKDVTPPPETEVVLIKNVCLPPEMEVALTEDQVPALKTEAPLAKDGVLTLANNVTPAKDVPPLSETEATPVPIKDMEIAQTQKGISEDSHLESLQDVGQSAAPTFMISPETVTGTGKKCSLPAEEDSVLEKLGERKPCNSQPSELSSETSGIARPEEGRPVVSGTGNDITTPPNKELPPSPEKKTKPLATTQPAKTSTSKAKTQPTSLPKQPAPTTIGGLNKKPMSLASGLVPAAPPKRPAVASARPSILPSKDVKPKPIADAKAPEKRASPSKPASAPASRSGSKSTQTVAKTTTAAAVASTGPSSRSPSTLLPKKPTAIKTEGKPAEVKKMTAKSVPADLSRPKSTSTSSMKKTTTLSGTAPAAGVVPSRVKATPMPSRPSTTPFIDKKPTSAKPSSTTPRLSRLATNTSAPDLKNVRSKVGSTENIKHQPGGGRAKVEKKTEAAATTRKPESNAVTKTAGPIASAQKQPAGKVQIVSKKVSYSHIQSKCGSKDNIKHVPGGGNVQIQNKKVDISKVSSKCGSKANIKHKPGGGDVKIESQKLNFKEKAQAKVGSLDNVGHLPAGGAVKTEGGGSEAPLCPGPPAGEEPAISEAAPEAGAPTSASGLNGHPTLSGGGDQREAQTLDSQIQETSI
inactive: [1] 0.096 | [2] -0.159 | ispinesib -0.042 | bafetinib -0.028 | nilotinib -0.181 | [3] 0.028 | [4] 0 | [9] -0.037 | tipifarnib 0.066 | mubritinib 0.027

LMNA isoform 2 (UniProt P02545)
inactive: tozasertib 0.357

MAPRE3 isoform 2 (UniProt Q9UPY8)
UniProt Q9UPY8, sequence (Q9UPY8 whole entry, looked up): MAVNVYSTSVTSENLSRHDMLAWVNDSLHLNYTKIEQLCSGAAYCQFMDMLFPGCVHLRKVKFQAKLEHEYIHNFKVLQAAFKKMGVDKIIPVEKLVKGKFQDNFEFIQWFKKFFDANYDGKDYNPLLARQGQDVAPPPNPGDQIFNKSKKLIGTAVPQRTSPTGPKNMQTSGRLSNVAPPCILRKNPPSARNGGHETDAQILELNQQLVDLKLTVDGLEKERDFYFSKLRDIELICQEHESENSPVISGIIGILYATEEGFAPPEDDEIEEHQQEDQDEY
inactive: crizotinib 0.22 | [6] 0.06 | tozasertib -0.264 | doramapimod 0.007 | nilotinib -0.539 | [3] -0.355 | [4] -0.118 | [8] -0.028 | tipifarnib 0.201

MED29 (UniProt Q9NX70)
UniProt Q9NX70, sequence (Q9NX70 whole entry, looked up): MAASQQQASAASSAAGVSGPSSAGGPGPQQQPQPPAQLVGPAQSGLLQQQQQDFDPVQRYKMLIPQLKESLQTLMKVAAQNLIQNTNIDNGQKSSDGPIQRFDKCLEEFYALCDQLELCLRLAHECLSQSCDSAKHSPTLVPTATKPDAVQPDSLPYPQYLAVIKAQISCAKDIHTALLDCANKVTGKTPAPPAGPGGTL
inactive: duvelisib -0.025 | [7] 0.171 | nilotinib 0.017 | [3] 0.027 | dasatinib 0.226 | [4] -0.14 | tipifarnib 0.169 | mubritinib -0.136

MGRN1 isoform 2 (UniProt O60291)
inactive: crizotinib -0.015 | [6] 0.225 | gandotinib 0.06 | tozasertib -0.136 | doramapimod 0.012 | ispinesib -0.225 | bafetinib -0.07 | [5] -0.227 | [8] -0.149 | [9] 0.027 | tipifarnib 0.2

MFSD8 (UniProt Q8NHS3)
inactive: crizotinib -0.013 | [2] 0.04 | [6] -0.023 | duvelisib -0.108 | gandotinib -0.018 | tozasertib 0.055 | [7] -0.015 | doramapimod 0.131 | ispinesib -0.208 | bafetinib -0.006 | [5] -0.12 | dasatinib 0.061 | [8] -0.007 | [9] 0.017 | tipifarnib -0.042 | mubritinib -0.002

MAGEA8 (UniProt P43361)
active: gandotinib -0.472 | nilotinib -0.372
inactive: crizotinib -0.003 | [6] 0.134 | duvelisib -0.082 | tozasertib -0.007 | [7] -0.002 | doramapimod 0.037 | ispinesib -0.034 | bafetinib 0.022 | [5] -0.265 | [3] -0.207 | dasatinib 0.019 | [4] 0.016 | [8] 0.008 | [9] -0.003 | tipifarnib -0.01

MAPK7 (UniProt Q13164)
inactive: [2] 0.03 | gandotinib 0.304 | doramapimod 0.057 | [5] 0.034
active: crizotinib 0.773

MAP4K4 isoform 6 (UniProt O95819)
inactive: [1] -0.019 | [6] -0.305 | duvelisib -0.152 | tozasertib -0.132 | [7] -0.025 | nilotinib 0.047 | [3] -0.034 | dasatinib -0.001 | [4] 0.008 | [8] 0.1 | mubritinib 0.02

LEPROT (UniProt O15243)
inactive: [2] -0.149 | [6] 0.083 | duvelisib 0.045 | gandotinib 0.081 | tozasertib 0.003 | [7] -0.026 | [5] 0.03 | dasatinib 0.188 | [8] -0.193 | mubritinib 0.041

LDLRAP1 (UniProt Q5SW96)
UniProt Q5SW96, sequence (Q5SW96 whole entry, looked up): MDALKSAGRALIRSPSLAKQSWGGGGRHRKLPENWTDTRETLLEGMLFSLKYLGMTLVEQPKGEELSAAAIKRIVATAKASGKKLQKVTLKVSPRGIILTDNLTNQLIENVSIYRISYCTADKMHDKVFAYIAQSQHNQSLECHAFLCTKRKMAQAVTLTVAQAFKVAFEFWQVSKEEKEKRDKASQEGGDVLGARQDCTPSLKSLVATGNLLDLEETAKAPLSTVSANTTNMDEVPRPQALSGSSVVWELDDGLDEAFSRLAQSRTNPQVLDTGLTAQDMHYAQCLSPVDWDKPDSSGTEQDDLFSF
inactive: crizotinib 0.004 | doramapimod 0.18 | ispinesib -0.088 | bafetinib -0.011 | [9] 0.14

IGFBP6 (UniProt P24592)
UniProt P24592, sequence (P24592 whole entry, looked up): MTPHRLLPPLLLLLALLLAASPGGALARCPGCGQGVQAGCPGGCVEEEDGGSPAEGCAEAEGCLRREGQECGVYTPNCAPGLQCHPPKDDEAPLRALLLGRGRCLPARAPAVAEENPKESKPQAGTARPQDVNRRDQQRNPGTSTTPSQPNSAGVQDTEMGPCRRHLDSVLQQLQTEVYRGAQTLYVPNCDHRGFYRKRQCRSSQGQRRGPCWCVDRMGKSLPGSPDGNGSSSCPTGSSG
active: ispinesib -0.712
inactive: [6] -0.035 | duvelisib 0.063 | [7] 0.14 | dasatinib -0.038 | [8] 0.152 | [9] 0.006

LRRCC1 (UniProt Q9C099)
inactive: duvelisib 0.09 | tozasertib 0.006 | [7] 0.013 | ispinesib -0.301 | dasatinib 0.017 | [9] 0.063

ITPRID2 (UniProt P28290)
UniProt P28290, sequence (P28290 whole entry, looked up): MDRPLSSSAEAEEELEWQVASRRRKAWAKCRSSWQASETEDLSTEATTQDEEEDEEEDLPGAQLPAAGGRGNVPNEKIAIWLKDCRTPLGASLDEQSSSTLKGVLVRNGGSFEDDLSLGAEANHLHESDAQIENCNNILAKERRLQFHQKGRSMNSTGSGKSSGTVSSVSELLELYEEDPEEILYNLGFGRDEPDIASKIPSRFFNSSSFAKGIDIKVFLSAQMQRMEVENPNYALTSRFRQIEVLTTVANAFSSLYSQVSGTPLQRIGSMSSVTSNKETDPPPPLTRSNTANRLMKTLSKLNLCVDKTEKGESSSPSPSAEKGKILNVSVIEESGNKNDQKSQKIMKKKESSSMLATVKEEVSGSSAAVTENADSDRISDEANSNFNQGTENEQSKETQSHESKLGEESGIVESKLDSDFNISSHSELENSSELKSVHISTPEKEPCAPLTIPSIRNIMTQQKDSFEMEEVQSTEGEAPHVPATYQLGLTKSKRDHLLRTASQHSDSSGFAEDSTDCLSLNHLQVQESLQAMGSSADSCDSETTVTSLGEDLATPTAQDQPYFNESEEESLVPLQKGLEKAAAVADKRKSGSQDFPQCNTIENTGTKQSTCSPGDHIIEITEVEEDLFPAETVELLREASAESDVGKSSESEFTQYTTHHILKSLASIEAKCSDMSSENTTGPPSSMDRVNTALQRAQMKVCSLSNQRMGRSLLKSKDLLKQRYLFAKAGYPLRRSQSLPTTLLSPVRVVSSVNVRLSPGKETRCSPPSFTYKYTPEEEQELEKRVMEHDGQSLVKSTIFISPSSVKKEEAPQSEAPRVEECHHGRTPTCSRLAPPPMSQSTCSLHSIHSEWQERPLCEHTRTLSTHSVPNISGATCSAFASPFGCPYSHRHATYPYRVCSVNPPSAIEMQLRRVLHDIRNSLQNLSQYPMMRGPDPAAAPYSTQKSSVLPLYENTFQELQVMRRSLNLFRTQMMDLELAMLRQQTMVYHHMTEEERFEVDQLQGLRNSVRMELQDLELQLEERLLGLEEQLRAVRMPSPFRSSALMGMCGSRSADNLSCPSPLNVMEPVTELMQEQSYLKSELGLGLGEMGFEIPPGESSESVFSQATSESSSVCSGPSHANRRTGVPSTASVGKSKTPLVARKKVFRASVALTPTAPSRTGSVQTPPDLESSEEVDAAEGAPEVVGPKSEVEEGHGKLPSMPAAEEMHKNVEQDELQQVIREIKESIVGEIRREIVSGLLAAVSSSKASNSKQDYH
inactive: crizotinib -0.201 | [2] 0.229 | doramapimod -0.056 | ispinesib -0.035 | [9] -0.032 | tipifarnib -0.056

MARCHF3 (UniProt Q86UD3)
UniProt Q86UD3, sequence (Q86UD3 whole entry, looked up): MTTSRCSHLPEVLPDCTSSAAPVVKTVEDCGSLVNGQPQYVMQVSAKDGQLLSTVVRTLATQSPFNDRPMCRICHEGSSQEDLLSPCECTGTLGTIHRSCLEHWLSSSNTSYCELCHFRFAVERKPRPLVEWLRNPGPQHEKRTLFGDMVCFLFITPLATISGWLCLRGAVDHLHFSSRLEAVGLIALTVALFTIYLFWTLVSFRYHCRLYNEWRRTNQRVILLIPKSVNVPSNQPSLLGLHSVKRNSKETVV
inactive: [1] 0.243 | [2] 0.029 | bafetinib 0.109 | nilotinib 0.156 | [3] 0.15 | [4] 0.036 | tipifarnib 0.001
